From the supplement of paper PMC8975748
Where a name gives a salt, the structure may show the parent alone. ± gives the standard deviation of the averaged measurements.

Key:
[1] = tested on: Saccharomyces cerevisiae BY4741 SeMeCo community; test: mean cell size (pixel area) (pixels); higher = larger cells; details: 10 µM; 24 h; SM minimal medium
In short: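 A Saccharomyces cerevisiae BY4741 community carrying four plasmids, each with a fluorescent marker and each complementing one auxotrophy, was exposed for 24 h to drug at a final 10 µM in SM medium in acoustically predosed 384-well plates. The overnight preculture (OD600 = 1.0) was diluted to OD600 = 0.3 before 70 µl was added per well. Cells were then fixed with paraformaldehyde, imaged by automated confocal microscopy and analysed in Harmony to derive mean cell pixel area per well, averaged over 3 replicates. Same SeMeCo high-content imaging drug screen: Selleck FDA-approved drugs at 10 µM, 24 h in SM medium, 384-well plates, 3 replicates.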

[2] = tested on: Saccharomyces cerevisiae BY4741 SeMeCo community; test: z-score of prototroph abundance vs DMSO median; higher = larger share of this subpopulation than in DMSO controls; details: 10 µM; 24 h; SM minimal medium; subpopulation (auxotrophy): Prototroph
In short: (§1)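 A Saccharomyces cerevisiae BY4741 community carried four plasmids, each restoring one auxotrophy and encoding a distinct fluorescent protein. It was pre-grown overnight to OD600 1.0, diluted to 0.3, and 70 µl was added to 384-well plates acoustically predosed with library drugs (10 µM final), then grown 24 h in minimal SM medium. Cells were paraformaldehyde-fixed and imaged by automated confocal microscopy, with single-auxotroph fluorescent strains setting thresholds and autofluorescence correction. Each subpopulation's abundance was scored as a z-score against the vehicle-well median.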

[3] = tested on: Saccharomyces cerevisiae BY4741 SeMeCo community; test: z-score of subpopulation abundance vs DMSO median, subpopulation auxotrophic for M; higher = larger share of this subpopulation than in DMSO controls; details: 10 µM; 24 h; SM minimal medium; subpopulation (auxotrophy): M
In short: as §1

[4] = tested on: Saccharomyces cerevisiae BY4741 SeMeCo community; test: z-score of subpopulation abundance vs DMSO median, subpopulation auxotrophic for L; higher = larger share of this subpopulation than in DMSO controls; details: 10 µM; 24 h; SM minimal medium; subpopulation (auxotrophy): L
In short: as §1

[5] = tested on: Saccharomyces cerevisiae BY4741 SeMeCo community; test: z-score of subpopulation abundance vs DMSO median, subpopulation auxotrophic for U; higher = larger share of this subpopulation than in DMSO controls; details: 10 µM; 24 h; SM minimal medium; subpopulation (auxotrophy): U
In short: as §1

[6] = tested on: Saccharomyces cerevisiae BY4741 SeMeCo community; test: z-score of subpopulation abundance vs DMSO median, subpopulation auxotrophic for H; higher = larger share of this subpopulation than in DMSO controls; details: 10 µM; 24 h; SM minimal medium; subpopulation (auxotrophy): H
In short: as §1

[7] = tested on: Saccharomyces cerevisiae BY4741 SeMeCo community; test: z-score of subpopulation abundance vs DMSO median, subpopulation auxotrophic for LU; higher = larger share of this subpopulation than in DMSO controls; details: 10 µM; 24 h; SM minimal medium; subpopulation (auxotrophy): LU
In short: as §1

[8] = tested on: Saccharomyces cerevisiae BY4741 SeMeCo community; test: z-score of subpopulation abundance vs DMSO median, subpopulation auxotrophic for LM; higher = larger share of this subpopulation than in DMSO controls; details: 10 µM; 24 h; SM minimal medium; subpopulation (auxotrophy): LM
In short: as §1

[9] = tested on: Saccharomyces cerevisiae BY4741 SeMeCo community; test: z-score of subpopulation abundance vs DMSO median, subpopulation auxotrophic for HM; higher = larger share of this subpopulation than in DMSO controls; details: 10 µM; 24 h; SM minimal medium; subpopulation (auxotrophy): HM
In short: as §1

[10] = tested on: Saccharomyces cerevisiae BY4741 SeMeCo community; test: z-score of subpopulation abundance vs DMSO median, subpopulation auxotrophic for HU; higher = larger share of this subpopulation than in DMSO controls; details: 10 µM; 24 h; SM minimal medium; subpopulation (auxotrophy): HU
In short: as §1

[11] = tested on: Saccharomyces cerevisiae BY4741 SeMeCo community; test: z-score of subpopulation abundance vs DMSO median, subpopulation auxotrophic for HL; higher = larger share of this subpopulation than in DMSO controls; details: 10 µM; 24 h; SM minimal medium; subpopulation (auxotrophy): HL
In short: as §1

[12] = tested on: Saccharomyces cerevisiae BY4741 SeMeCo community; test: z-score of subpopulation abundance vs DMSO median, subpopulation auxotrophic for HLU; higher = larger share of this subpopulation than in DMSO controls; details: 10 µM; 24 h; SM minimal medium; subpopulation (auxotrophy): HLU
In short: as §1

[13] = tested on: Saccharomyces cerevisiae BY4741 SeMeCo community; test: z-score of subpopulation abundance vs DMSO median, subpopulation auxotrophic for HLM; higher = larger share of this subpopulation than in DMSO controls; details: 10 µM; 24 h; SM minimal medium; subpopulation (auxotrophy): HLM
In short: as §1

[14] = tested on: Saccharomyces cerevisiae BY4741 SeMeCo community; test: z-score of subpopulation abundance vs DMSO median, subpopulation auxotrophic for HUM; higher = larger share of this subpopulation than in DMSO controls; details: 10 µM; 24 h; SM minimal medium; subpopulation (auxotrophy): HUM
In short: as §1

[15] = tested on: Saccharomyces cerevisiae BY4741 SeMeCo community; test: z-score of subpopulation abundance vs DMSO median, subpopulation auxotrophic for LUM; higher = larger share of this subpopulation than in DMSO controls; details: 10 µM; 24 h; SM minimal medium; subpopulation (auxotrophy): LUM
In short: as §1

[16] = tested on: Saccharomyces cerevisiae BY4741 SeMeCo community; test: z-score of subpopulation abundance vs DMSO median, subpopulation auxotrophic for HLUM; higher = larger share of this subpopulation than in DMSO controls; details: 10 µM; 24 h; SM minimal medium; subpopulation (auxotrophy): HLUM
In short: as §1

[17] = tested on: Saccharomyces cerevisiae BY4741 SeMeCo community; test: z-score of subpopulation abundance vs DMSO median, subpopulation auxotrophic for UM; higher = larger share of this subpopulation than in DMSO controls; details: 10 µM; 24 h; SM minimal medium; subpopulation (auxotrophy): UM
In short: as §1

| SMILES | mean cell size [1] | z-score of prototroph abundance [2] | z-score of subpopulation abundance [3] | z-score of subpopulation abundance [4] | z-score of subpopulation abundance [5] | z-score of subpopulation abundance [6] | z-score of subpopulation abundance [7] | z-score of subpopulation abundance [8] | z-score of subpopulation abundance [9] | z-score of subpopulation abundance [10] | z-score of subpopulation abundance [11] | z-score of subpopulation abundance [12] | z-score of subpopulation abundance [13] | z-score of subpopulation abundance [14] | z-score of subpopulation abundance [15] | z-score of subpopulation abundance [16] | z-score of subpopulation abundance [17] |
| --- | --- | --- | --- | --- | --- | --- | --- | --- | --- | --- | --- | --- | --- | --- | --- | --- | --- |
| Oc1c(I)cc(I)c2cccnc12 [Diiodohydroxyquinoline] | 12.1 ± 0.48 | -3.05 | -0.3 | 0.99 | 2.25 | 2.75 | 3.93 | 0.38 | 2.21 | 2.97 | 2.9 | 4.17 | 2.46 | 1.2 | 2.87 | 1.67 | – |
| O=C(c1ccc(OCCN2CCCCC2)cc1)c1c(-c2ccc(O)cc2)sc2cc(O)ccc12 [Raloxifene] | 12.3 ± 0.38 | 0.7 | -0.22 | 1.05 | -1.73 | 1.48 | -2.15 | 0.49 | 0.02 | -1.39 | 0.96 | 0.52 | 0.78 | -0.2 | -0.37 | 0.09 | – |
| CNCCCC1c2ccccc2C=Cc2ccccc21 [Protriptyline hydrochloride] | 12.4 ± 0.15 | -0.57 | -0.4 | -0.45 | 0.84 | 0.19 | 0.57 | -0.93 | -0.42 | 0.37 | – | 0.54 | -0.07 | 0.54 | 0.28 | -0.01 | 0.52 |
| COCCOC(=O)C1=C(C)NC(C)=C(C(=O)OC(C)C)C1c1cccc([N+](=O)[O-])c1 (configuration not stated) [Nimodipine] | 12.31 ± 0.09 | 0.04 | -0.26 | 0.55 | 0.32 | -0.5 | -0.12 | -0.2 | -0.32 | 0.19 | -0.61 | -0.01 | -0.43 | -0.42 | 0.35 | -0.14 | 0.69 |
| CN1C(C(=O)Nc2ccccn2)=C(O)c2ccccc2S1(=O)=O [Piroxicam] | 12.79 ± 0.11 | 1.29 | -0.1 | -0.78 | -0.17 | -0.62 | -0.71 | -1.45 | -0.94 | -0.6 | -0.37 | -1.14 | -0.68 | -0.89 | -1.33 | -0.92 | -0.3 |
| COc1ccnc(C[S+]([O-])c2nc3cc(OC(F)F)ccc3[nH]2)c1OC (configuration not stated) [Pantoprazole sodium] | 12.5 ± 0.28 | -0.43 | 0.43 | -0.4 | -0.3 | 0.86 | -0.65 | 0 | 0.29 | 0.06 | – | -0.16 | -0.85 | 0.3 | 0 | -0.49 | 0.55 |
| CN1CCCN=C1/C=C/c1cccc(O)c1 [Oxantel Pamoate] | 12.6 ± 0.29 | 1.15 | 1.17 | -0.58 | -1.1 | 0.29 | -0.45 | -0.51 | -0.6 | -0.96 | – | -0.35 | -0.2 | -1.13 | -1.13 | -0.41 | -1.73 |
| Nc1ccc(S(=O)(=O)Nc2cnc3ccccc3n2)cc1 [Sulfaquinoxaline sodium] | 12 ± 0.22 | -0.68 | 1.16 | -1.08 | 1.01 | -1.04 | 0.22 | 0.34 | 0.61 | 1.05 | – | 0.31 | -0.05 | 0.79 | 0.81 | -0.23 | 1.56 |
| CC1=C(C(=O)O)N2C(=O)[C@@H](NC(=O)[C@H](N)C3=CCC=CC3)[C@H]2SC1 [Cephradine monohydrate] | 11.9 ± 0.16 | – | -0.02 | -0.33 | 1.31 | -0.1 | 0.27 | -0.77 | -0.39 | 0.11 | – | -0.12 | 0.11 | -0.61 | -0.79 | 0.01 | 0.58 |
| CN1CCC[C@@H]1Cc1c[nH]c2ccc(CCS(=O)(=O)c3ccccc3)cc12 [Eletriptan HBr] | 12.5 ± 0.44 | 0.55 | 0.9 | 0.61 | -0.94 | – | -1.12 | 0.75 | 0.08 | -1.27 | -0.15 | -0.54 | -0.5 | -0.47 | -1.48 | -0.74 | – |
| N=C(N)NC(=O)c1nc(Cl)c(N)nc1N [Amiloride HCl dihydrate] | 12.1 ± 0.19 | – | 3.23 | 0.68 | -3.02 | 0.83 | -3.52 | 2.66 | 1.29 | -2.8 | 0.71 | -1.34 | 0.23 | -1.45 | -1.62 | -0.95 | -3.7 |
| CCN1CCN(c2cc3c(cc2F)c(=O)c(C(=O)O)cn3C2CC2)CC1 [Enrofloxacin] | 12.04 ± 0.1 | 0.16 | 0.24 | -0.5 | 0.01 | -0.13 | -0.21 | 0.01 | -0.25 | 0.07 | – | -0.04 | 0.21 | 0.02 | -0.06 | -0.35 | 0 |
| OCCOc1ccc(/C(=C(/CCCl)c2ccccc2)c2ccccc2)cc1 [Ospemifene] | 12.7 ± 0.24 | – | 0.43 | -0.6 | -0.86 | – | -1.59 | -0.34 | 1.37 | -0.18 | 0.7 | 0.94 | -0.21 | -0.62 | -0.52 | -0.5 | -0.91 |
